Test [1] can be described thus: viability loss with induced miR-34 in A549 – imaging, A549 dox-inducible miR-34, nuclei and caspase counts, primary screen (AID 1347080). Particulars: A549 miR-34 inducible, Hoechst nuclei count, 48 h.
Test [2] can be described thus: chitosan synthesis blockers in C. neoformans – flow cytometry, Cibacron Brilliant Red staining (AID 1347148; call rule not given here;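 further: compound exposure lasted three days at 37 degrees C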). The settings on record: Cryptococcus neoformans chitosan, stronger effect = lower value; at 10 µM unless noted. (In flow cytometry, cells or beads pass a laser one at a time.)
Setting [3] is: measured here: relative caspase fold change +Dox/-Dox.
The mark [4] stands for this setting: measured here: total cells with miR-34 induction, stronger effect = lower value.
Where [5] appears, read: measured here: total cells without miR-34 induction.
Setting [6] is: stronger effect = lower value, cell number ratio, induced over uninduced.

The source made the active and inactive calls.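 How the source made its calls, unless noted: active means compounds whose cell count with miR-34 switched on is under 0.7 times the count with it off; inactive means the rest.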 Peptide text beside a SMILES is read from it. * marks the point of attachment. CH2Cl = ClC*

For the compound `CCCCCCC(=O)O[C@H]1CC[C@H]2[C@@H]3C=CC4=CC(=O)CC[C@]4(C)[C@H]3CC[C@]12C`, the fold change is 0.948 (inactive) in test [1] (stronger effect = lower value) and 0.362 in test [1] (setting [3]). The cell count was 5660 in test [1] (setting [4]) and 5970 in test [1] (setting [5]).
With `CCOC(=O)CN1C(=O)CC(C[C@@H](O)C2C[C@@H](C)C[C@H](C)C2=O)CC1=O` (some centres undefined), the fold change was 1.01 (inactive) in test [1] (stronger effect = lower value) and 1.21 in test [1] (setting [3]). Besides, the cell count in test [1] (setting [4]) worked out at 4960; in test [1] (setting [5]), 4910. Also, the fold fluorescence in test [2] is 10.9 [at 136.1 µM] (inactive).
For `CN=C(NS(=O)(=O)c1ccc(Cl)cc1)N1C[C@@H](c2ccccc2)C(c2ccc(Cl)cc2)=N1`, the fold change in test [1] (setting [6]) was 0.663 (active); in test [1] (setting [3]), 0.468. The cell count in test [1] (setting [4]) stood at 3940; in test [1] (setting [5]), 5940.
In the case of `C[C@@]1(CO)[C@H](O)CC[C@@]2(C)[C@H]1CC[C@H]1C[C@@H]3C[C@@]12CC[C@]3(O)CO`, the fold change in test [1] (stronger effect = lower value) was 1.03 (inactive); in test [1] (setting [3]) it was 0.966. For the same compound, the cell count in test [1] (setting [4]) stood at 2420; in test [1] (setting [5]), 2350.
With `CCCCC/C=C\C/C=C\C/C=C\C/C=C\CCCC(=O)Nc1cccc(O)c1`, the fold change in test [1] (setting [6]) was 0.942 (inactive); in test [1] (setting [3]), 0.281. Moreover, the values for the cell count in test [1] (setting [4]) and in test [1] (setting [5]) were 5390 and 5720, respectively.
For `CCCC[C@@H](C)[C@@H](OC(=O)C[C@@H](CC(=O)O)C(=O)O)[C@H](C[C@@H](C)C[C@H](O)CCCC[C@@H](O)C[C@H](O)[C@H](C)N)OC(=O)C[C@H](CC(=O)O)C(=O)O`, the fold change in test [1] (stronger effect = lower value) is 0.911 (inactive); in test [1] (setting [3]), 1.82. Further, the cell count was found to be 5520 in test [1] (setting [4]) and 6060 in test [1] (setting [5]).
For the compound `COC(C/C=C/C=C/CC/C=C\CC(C)/C=C\C(=C/C(=O)O)CC(=O)O)/C(C)=C\C=C(/C)C(=O)O` (centres undefined), the values for the fold change in test [1] (setting [6]) and in test [1] (setting [3]) were 0.975 (inactive) and 1.25, respectively. Moreover, the cell count in test [1] (setting [4]) was found to be 5720; in test [1] (setting [5]) it was 5870. Moreover, the fold fluorescence in test [2] is 5.28 [at 10.3 µM] (inactive).
As to `CCCCCC(=O)N[C@H]1CCOC1=O`, the fold change is 0.883 (inactive) in test [1] (setting [6]) and 0.721 in test [1] (setting [3]). The cell count came to 5400 in test [1] (setting [4]) and 6120 in test [1] (setting [5]).
`C[C@H](N)C(=O)N[C@@H](C)C(=O)N[C@@H](Cc1ccccc1)C(=O)CCl` (H-Ala-Ala-Phe-CH2Cl): the fold change in test [1] (stronger effect = lower value) is 0.806 (inactive); in test [1] (setting [3]), 1.41. Moreover, the cell count in test [1] (setting [4]) worked out at 2970; in test [1] (setting [5]), 3680. The fold fluorescence in test [2] is 4.89 [at 147.1 µM] (inactive).
For the compound `CO/C1=C\C(C)=C\[C@@H](C)[C@@H](O)[C@@H](C)C/C(C)=C/C=C/[C@H](OC)[C@@H]([C@@H](C)[C@@H](O)[C@H](C)[C@@]2(O)C[C@@H](O)[C@H](C)[C@@H](C(C)C)O2)OC1=O`, the fold change in test [1] (setting [6]) was 1.05 (inactive); in test [1] (setting [3]), 1.29. Also, the cell count in test [1] (setting [4]) was found to be 2990; in test [1] (setting [5]) it was 2860. For the same compound, the fold fluorescence in test [2] is 11.4 [at 8 µM] (inactive).
For `CN[C@@H]1CC2OC(C)([C@@H]1OC)n1c3ccccc3c3c4c(c5c6ccccc6n2c5c31)C(=O)NC4` (some centres undefined), the fold change is 0.831 (inactive) in test [1] (stronger effect = lower value) and 0.918 in test [1] (setting [3]). For the same compound, the cell count stood at 692 in test [1] (setting [4]) and 832 in test [1] (setting [5]).
Regarding `CCCCC/C=C\C/C=C\C/C=C\C/C=C\CCCC(=O)NC[C@@H](C)O`, the fold change in test [1] (setting [6]) was 0.961 (inactive); in test [1] (setting [3]), 0.786. Further, the values for the cell count in test [1] (setting [4]) and in test [1] (setting [5]) were 5790 and 6030, respectively.
Turning to `c1cc(N2CCNCC2)c2cc[nH]c2c1`, the fold change was 0.865 (inactive) in test [1] (setting [6]) and 1.51 in test [1] (setting [3]). Also, the cell count in test [1] (setting [4]) was 4820; in test [1] (setting [5]), 5570.
Take `O[C@H]1[C@H]2[C@H](O)CCCN2C[C@H]1O`: the fold change in test [1] (stronger effect = lower value) is 0.852 (inactive); in test [1] (setting [3]), 1.17. Besides, the cell count in test [1] (setting [4]) came out at 5340; in test [1] (setting [5]), 6260.
In the case of `CCCCC/C=C\C/C=C\C/C=C\C/C=C\CCCC(=O)NC[C@H](C)O`, the fold change in test [1] (setting [6]) is 0.983 (inactive); in test [1] (setting [3]), 1.04. Moreover, the cell count in test [1] (setting [4]) was found to be 6010; in test [1] (setting [5]) it was 6110.

(Values after PubChem BioAssay.)
